14 molecules from PubChem BioAssay (NCI) can be followed below.

Among the test systems are T-47D breast; BT-549 breast; MDA-MB-435 melanoma; SW-620 colon; MCF7 breast; HCT-116 colon; HCC-2998 colon; KM12 colon.
What all share (assay): NCI-60 one-dose screen, 48 h (100 = growth as untreated, 0 = no growth, -100 = all killed)
Details in all cases: 10 µM unless noted

Molecules are shown by their SMILES. Compounds without any hit were thinned out: in the full panel of roughly 83,000, 20% have a hit.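 For each line, cells grew in 96-well plates with the test compound present at a single concentration for 48 hours.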 Unmarked numbers belong to inactive results. Active and inactive are the calls of the source. The calls were made as follows: active = growth percent below 10; inactive = the rest.

With `COc1cc(NCCCN(CC(C)C)C2CCCC2)c2ncccc2c1`, the growth in the test on T-47D breast was 29.9%; with BT-549 breast, 75.6%; in the test with MDA-MB-435 melanoma, 89.2%; with SW-620 colon, 41.4%; in the test with MCF7 breast, 0.473% (active); in the test with HCT-116 colon it was 37.8%. The growth with HCC-2998 colon is 92.4%; in the test with KM12 colon, 93%.
For `COc1ccc(/C=C/C(=O)c2ccc(Nc3ncnc4ccccc34)cc2)cc1OC`, the growth in the test on T-47D breast is 78.6%; in the test on BT-549 breast it was 56.3%; in the test on MDA-MB-435 melanoma it was 7.77% (active); in the test on SW-620 colon, 27.5%; in the test on MCF7 breast, 16.1%; in the test with HCT-116 colon it was 9.59% (active). Besides, the growth was 29.9% in the test with HCC-2998 colon and 16.3% with KM12 colon.
In the case of `Cc1cc(C(=O)Nc2ncnc3nc[nH]c23)no1`, the growth is 103% in the test with T-47D breast; 106% with BT-549 breast; 102% in the test on MDA-MB-435 melanoma; 96.1% in the test on SW-620 colon; 93.3% with MCF7 breast; 105% in the test with HCT-116 colon. In addition, the growth in the test on HCC-2998 colon is 104%; in the test with KM12 colon, 99.5%.
Take `COc1ccc(/C=N/NC(=O)c2cccc3cc[nH]c23)cc1O`: the growth with T-47D breast was 41.4%; in the test on BT-549 breast, 55.9%; in the test on MDA-MB-435 melanoma, -21.4% (active); in the test on SW-620 colon it was 29.8%; in the test on MCF7 breast, 8.85% (active); in the test with HCT-116 colon, 21.8%. The growth is 55.4% with HCC-2998 colon and 29.8% in the test with KM12 colon.
For the molecule `COc1cc(Nc2cc(O)c3c(=O)cc(-c4ccccc4)oc3c2)cc(OC)c1`, the growth in the test on T-47D breast was 55.2%; with BT-549 breast it was 80.2%; in the test with MDA-MB-435 melanoma, 4.04% (active); with SW-620 colon it was 24.9%; in the test with MCF7 breast, 23.5%; in the test with HCT-116 colon, 13%. Further, the values for the growth with HCC-2998 colon and in the test on KM12 colon were 32.4% and 21%, respectively.
Consider `CCn1cc(C2NC(=O)c3ccccc3N2)c2cccc(C)c21` (configuration not stated), for which the growth with T-47D breast is 36.9%; with BT-549 breast, 48.7%; with MDA-MB-435 melanoma it was -31.9% (active); with SW-620 colon it was 24.7%; in the test on MCF7 breast, 16.9%; in the test with HCT-116 colon, 7.91% (active). For the same molecule, the growth is 9.07% (active) in the test on HCC-2998 colon and 15.9% in the test with KM12 colon.
As to `Cc1c(C2=CCCCC2)c2ccccn2c1C(=O)c1cccc(S(=O)(=O)N2CCOCC2)c1`, the growth is 79.3% in the test with T-47D breast; 54.8% with BT-549 breast; 62.5% in the test on MDA-MB-435 melanoma; 98.2% with SW-620 colon; 93.4% in the test with MCF7 breast; 43% in the test on HCT-116 colon. The figures for the growth in the test on HCC-2998 colon and in the test on KM12 colon were 82.2% and 72.3%, respectively.
With `COc1cc(NCC(C)(O)CN(CC(C)C)CC(C)C)c2nc(C)ccc2c1` (configuration not stated), the growth is 7.65% (active) in the test with T-47D breast; 92.4% with BT-549 breast; 102% in the test on MDA-MB-435 melanoma; 86.5% in the test with SW-620 colon; -46.1% (active) in the test with MCF7 breast; 66.3% in the test with HCT-116 colon. The figures for the growth with HCC-2998 colon and in the test on KM12 colon were 75.5% and 63.2%, respectively.
For the molecule `Fc1ccc(C2CC(c3cccc(Nc4ccncc4)c3)=NN2c2ccccc2)cc1` (configuration not stated), the growth in the test on T-47D breast is 71%; with BT-549 breast, 87.7%; with MDA-MB-435 melanoma, -54.8% (active); in the test on SW-620 colon, -65.4% (active); in the test with MCF7 breast, 8.89% (active); in the test on HCT-116 colon, 61.9%. For the same molecule, the growth in the test with HCC-2998 colon was 3.99% (active); in the test on KM12 colon, 8.85% (active).
As for `Cc1cc(Nc2cccc(C(F)(F)F)c2)n2c(nc3ccccc32)c1C#N`, the growth in the test with T-47D breast is 8.68% (active); in the test with BT-549 breast it was 19.4%; in the test on MDA-MB-435 melanoma, 45.5%; in the test with SW-620 colon, 23.8%; in the test on MCF7 breast it was 36.3%; in the test on HCT-116 colon, 39.6%. Further, the growth with HCC-2998 colon was 46.3%; with KM12 colon, 20.9%.
As for `CCCCCCN(C)Cc1ccc(OCCOc2ccc(CN(C)CCCCCC)cc2)cc1`, the growth with T-47D breast was -13.7% (active); with BT-549 breast it was 26.2%; with MDA-MB-435 melanoma, -17.4% (active); with SW-620 colon, -70.2% (active); in the test on MCF7 breast, -76.3% (active); with HCT-116 colon, -96.1% (active). Further, the growth was -87.5% (active) in the test on HCC-2998 colon and -19.3% (active) in the test on KM12 colon.
Take `O=C1/C(=C\c2cn(Cc3ccccc3)c3ccc(Br)cc23)c2ccccc2N1c1c(Cl)cccc1Cl`: the growth is 94.5% with T-47D breast; 106% in the test with BT-549 breast; 105% in the test with MDA-MB-435 melanoma; 108% with SW-620 colon; 96.7% in the test with MCF7 breast; 94.7% with HCT-116 colon. The growth in the test on HCC-2998 colon was 106%; in the test with KM12 colon it was 104%.
With `CCOC(=O)c1c(C)nc2c(c1N)C(=O)C(=O)N2Cc1ccc(C(F)(F)F)cc1`, the growth in the test with T-47D breast is 44%; in the test on BT-549 breast, 53.4%; in the test on MDA-MB-435 melanoma, 6.09% (active); with SW-620 colon, 35.6%; in the test on MCF7 breast it was 11.7%; in the test with HCT-116 colon it was 27.2%. For the same molecule, the growth in the test on HCC-2998 colon was 98.1%; in the test on KM12 colon, 27.8%.
Take `CO[C@@H]1[C@H](N(C)C(=O)c2ccccc2)C[C@@H]2O[C@]1(C)n1c3ccccc3c3c4c(c5c6ccccc6n2c5c31)C(=O)NC4=O`: the growth in the test with T-47D breast is 40.5%; with BT-549 breast it was 45%; with MDA-MB-435 melanoma, 45.9%; with SW-620 colon, 18.6%; with MCF7 breast, 42%; with HCT-116 colon, 25.8%. Also, the growth with HCC-2998 colon was 61.9%; in the test with KM12 colon it was 21.8%.
